From the supplement of paper PMC8975748 come the findings set out here.

Experiment [1] concerns Saccharomyces cerevisiae BY4741 SeMeCo community. The experiment in a line: mean cell size (pixel area) (pixels); higher = larger cells. The conditions noted are these: 10 µM; 24 h; SM minimal medium. The essentials: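 Mean cell pixel area per well was measured in a four-plasmid fluorescent community of Saccharomyces cerevisiae BY4741, where every plasmid complements one auxotrophy and carries a fluorescent marker. Cells from an overnight preculture at OD600 = 1.0 were diluted to OD600 = 0.3 and dispensed at 70 µl into 384-well plates acoustically predosed with drug to a final 10 µM in SM medium. Incubation lasted 24 h, followed by paraformaldehyde fixation, automated confocal imaging and analysis in Harmony. Reported figures are averaged over 3 replicates. Same SeMeCo high-content imaging drug screen: Selleck FDA-approved drugs at 10 µM, 24 h in SM medium, 384-well plates, 3 replicates.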

Experiment [2] shares this test system. Description: z-score of prototroph abundance vs DMSO median; higher = larger share of this subpopulation than in DMSO controls. The note with it: 10 µM; 24 h; SM minimal medium; subpopulation (auxotrophy): Prototroph. The essentials: (§1)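 A community of Saccharomyces cerevisiae BY4741 was built from four plasmids that each restored one auxotrophy and encoded a distinct fluorescent protein. Pre-grown overnight to OD600 1.0 and diluted to 0.3, it was dispensed at 70 µl into 384-well plates acoustically predosed with library drugs for a final 10 µM, and grown 24 h in minimal SM medium. Cells were then paraformaldehyde-fixed and imaged by automated confocal microscopy. Thresholds and autofluorescence correction came from single-auxotroph fluorescent strains, and each subpopulation's abundance was scored as a z-score relative to the vehicle-well median.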

The test system is the same in experiment [3]. The experiment in a line: z-score of subpopulation abundance vs DMSO median, subpopulation auxotrophic for M; higher = larger share of this subpopulation than in DMSO controls. The note with it: 10 µM; 24 h; SM minimal medium; subpopulation (auxotrophy): M. The essentials: as §1
Experiment [4] has the same test system. The experiment in a line: z-score of subpopulation abundance vs DMSO median, subpopulation auxotrophic for L; higher = larger share of this subpopulation than in DMSO controls. The conditions noted are these: 10 µM; 24 h; SM minimal medium; subpopulation (auxotrophy): L. The method in brief:
as §1

Experiment [5] shares this test system. The experiment in a line: z-score of subpopulation abundance vs DMSO median, subpopulation auxotrophic for U; higher = larger share of this subpopulation than in DMSO controls. The conditions noted are these: 10 µM; 24 h; SM minimal medium; subpopulation (auxotrophy): U. The essentials:
as §1

The test system is the same in experiment [6]. Description: z-score of subpopulation abundance vs DMSO median, subpopulation auxotrophic for H; higher = larger share of this subpopulation than in DMSO controls. The note with it: 10 µM; 24 h; SM minimal medium; subpopulation (auxotrophy): H. The method in brief: as §1
The test system is the same in experiment [7]. The experiment in a line: z-score of subpopulation abundance vs DMSO median, subpopulation auxotrophic for LU; higher = larger share of this subpopulation than in DMSO controls. The note with it: 10 µM; 24 h; SM minimal medium; subpopulation (auxotrophy): LU. The method in brief: as §1
The test system is the same in experiment [8]. The experiment in a line: z-score of subpopulation abundance vs DMSO median, subpopulation auxotrophic for LM; higher = larger share of this subpopulation than in DMSO controls. The conditions noted are these: 10 µM; 24 h; SM minimal medium; subpopulation (auxotrophy): LM. The method in brief:
as §1

Experiment [9] has the same test system. The experiment in a line: z-score of subpopulation abundance vs DMSO median, subpopulation auxotrophic for HM; higher = larger share of this subpopulation than in DMSO controls. The note with it: 10 µM; 24 h; SM minimal medium; subpopulation (auxotrophy): HM. The essentials:
as §1

The test system is the same in experiment [10]. Description: z-score of subpopulation abundance vs DMSO median, subpopulation auxotrophic for HU; higher = larger share of this subpopulation than in DMSO controls. The conditions noted are these: 10 µM; 24 h; SM minimal medium; subpopulation (auxotrophy): HU. The method in brief:
as §1

Experiment [11] shares this test system. The experiment in a line: z-score of subpopulation abundance vs DMSO median, subpopulation auxotrophic for HL; higher = larger share of this subpopulation than in DMSO controls. The conditions noted are these: 10 µM; 24 h; SM minimal medium; subpopulation (auxotrophy): HL. The essentials:
as §1

Experiment [12] has the same test system. Description: z-score of subpopulation abundance vs DMSO median, subpopulation auxotrophic for HLU; higher = larger share of this subpopulation than in DMSO controls. The conditions noted are these: 10 µM; 24 h; SM minimal medium; subpopulation (auxotrophy): HLU. The method in brief:
as §1

Experiment [13] has the same test system. The experiment in a line: z-score of subpopulation abundance vs DMSO median, subpopulation auxotrophic for HLM; higher = larger share of this subpopulation than in DMSO controls. The conditions noted are these: 10 µM; 24 h; SM minimal medium; subpopulation (auxotrophy): HLM. The method in brief:
as §1

Experiment [14] has the same test system. The experiment in a line: z-score of subpopulation abundance vs DMSO median, subpopulation auxotrophic for HUM; higher = larger share of this subpopulation than in DMSO controls. The note with it: 10 µM; 24 h; SM minimal medium; subpopulation (auxotrophy): HUM. The method in brief: as §1
Experiment [15] has the same test system. The experiment in a line: z-score of subpopulation abundance vs DMSO median, subpopulation auxotrophic for LUM; higher = larger share of this subpopulation than in DMSO controls. The note with it: 10 µM; 24 h; SM minimal medium; subpopulation (auxotrophy): LUM. The essentials: as §1
The test system is the same in experiment [16]. The experiment in a line: z-score of subpopulation abundance vs DMSO median, subpopulation auxotrophic for HLUM; higher = larger share of this subpopulation than in DMSO controls. The conditions noted are these: 10 µM; 24 h; SM minimal medium; subpopulation (auxotrophy): HLUM. The essentials:
as §1

The test system is the same in experiment [17]. The experiment in a line: z-score of subpopulation abundance vs DMSO median, subpopulation auxotrophic for UM; higher = larger share of this subpopulation than in DMSO controls. The note with it: 10 µM; 24 h; SM minimal medium; subpopulation (auxotrophy): UM. The essentials:
as §1

Structures can show the parent of a compound that is named as a salt. ± gives the standard deviation of the averaged measurements.

In the case of `O=C(O)C[C@H](O)C[C@H](O)/C=C/c1c(C2CC2)nc2ccccc2c1-c1ccc(F)cc1` [Pitavastatin Calcium], the mean cell size in [1] was determined as 12 ± 0.2. The “z-score of prototroph abundance” value in experiment [2] was -2.8. For the same compound, the “z-score of subpopulation abundance” value in experiment [3] is 1; in experiment [4], 0.86; in [5], 0.68; in [6], 1.86; in experiment [7] it was 1.45; in experiment [8], -0.2. The “z-score of subpopulation abundance” value was 4.05 in experiment [9]; 2.66 in [10]; 1.83 in experiment [11]; 1.38 in experiment [12]; 2.39 in [13]; 3.37 in experiment [14]. The “z-score of subpopulation abundance” value in [15] is 1.38; in experiment [16], 1.55.

As for `O=C(NCCO[N+](=O)[O-])c1cccnc1` [Nicorandil], in experiment [1], the mean cell size worked out at 12.4 ± 0.13. The “z-score of prototroph abundance” value in [2] was found to be 0.69. Also, the “z-score of subpopulation abundance” value in experiment [3] is -0.48; in [4], 0.07; in experiment [5] it was -0.31; in experiment [6], -0.28; in [7], 0.21; in [8], -0.01. In addition, the “z-score of subpopulation abundance” value in [9] is -0.61; in experiment [10] it was -0.39; in experiment [11], -0.84; in experiment [12], 0.08; in experiment [13], -0.83; in experiment [14] it was -0.48. The “z-score of subpopulation abundance” value in experiment [15] was -0.44; in experiment [16], -0.37.

In experiment [1], `O=C(O)CCC(=O)c1ccc(-c2ccccc2)cc1` [Fenbufen] came in with a mean cell size of 12.8 ± 0.18. In addition, the “z-score of prototroph abundance” value in [2] is -0.31. Further, the “z-score of subpopulation abundance” value in experiment [3] was found to be 0.67; in [4], 0.14; in [5], 0.32; in experiment [6], 0.71; in experiment [7] it was 1.1; in experiment [8], 0.1. Further, the “z-score of subpopulation abundance” value in experiment [9] was -0.02; in experiment [10] it was 0.87; in experiment [17] it was -0.92; in experiment [12] it was -0.12; in experiment [13], 0.59; in [14], 0.23. The “z-score of subpopulation abundance” value was -0.23 in experiment [15] and 0.69 in experiment [16].

`C[C@@H](O)[C@H]1C(=O)N2C(C(=O)[O-])=C(SC3Cn4cnc[n+]4C3)[C@H](C)[C@H]12` (some centres not stated) [Biapenem] showed a mean cell size in [1] of 12.11 ± 0.1. Also, the “z-score of prototroph abundance” value in experiment [2] was 0.75. Besides, the “z-score of subpopulation abundance” value in experiment [3] was 1.3; in experiment [4] it was -0.66; in [5], -0.12; in [6] it was -0.04; in experiment [7], -1.32; in [8], -0.22. In addition, the “z-score of subpopulation abundance” value in [9] is 0.51; in [10], -0.36; in experiment [11], -0.48; in [12], -1.25; in [13] it was -0.52; in experiment [14], -0.24. Besides, the “z-score of subpopulation abundance” value is -0.49 in experiment [15] and -0.81 in experiment [16].

The compound `CCOc1ccc(NC(C)=O)cc1` [Phenacetin] had a mean cell size in experiment [1] of 12.6 ± 0.17. The “z-score of prototroph abundance” value in experiment [2] is -0.61. Besides, the “z-score of subpopulation abundance” value in experiment [3] was 0.1; in experiment [4], -0.65; in [5] it was 0.86; in experiment [6], 0.23; in experiment [7] it was 0.1; in [8] it was -1.19. Further, the “z-score of subpopulation abundance” value in [9] was 0.08; in experiment [10] it was 0.77; in [17], 0.96; in experiment [11] it was -0.01; in [12], 0.79; in experiment [13], 0.8. Besides, the “z-score of subpopulation abundance” value is 1.17 in experiment [14], -0.17 in [15] and 0.17 in experiment [16].

For the compound `CNCC[C@H](Oc1cccc2ccccc12)c1cccs1` [Duloxetine HCl], the mean cell size in experiment [1] came out at 12.5 ± 0.21. Also, the “z-score of prototroph abundance” value in [2] worked out at 0.65. For the same compound, the “z-score of subpopulation abundance” value in experiment [3] was 0.4; in experiment [4], -0.57; in experiment [5] it was -0.11; in experiment [6], -0.45; in experiment [7], -0.43; in experiment [8] it was -0.49. Further, the “z-score of subpopulation abundance” value is 0 in experiment [9]; -1.13 in experiment [10]; -1.07 in experiment [11]; -0.74 in [12]; -0.84 in experiment [13]; -0.47 in experiment [14]. The “z-score of subpopulation abundance” value in experiment [15] is -0.53; in [16] it was 0.03.
